In the supplement of paper PMC13380429:

Assays:
[1] = tested on: Vero E6 infected with SARS-CoV-2; assay: morphology score (similarity to uninfected cells); higher = more like uninfected cells; conditions: 24 h
[2] = tested on: Vero E6 infected with SARS-CoV-2; assay: SARS-CoV-2 infection rate relative to infected DMSO; higher = more infection, active = 60 or less; conditions: 24 h

Compound | morphology score [1] | SARS-CoV-2 infection rate [2]
CN(C)CCOC1=Cc2ccccc2Sc2ccc(Cl)cc21 [zotepine] (0.833333 µM) | 0.061 | 106% (inactive)
CC[C@@H](C(N)=O)N1CCCC1=O [levetiracetam] (10 µM) | 0.0141 | 109% (inactive)
O=C1C=C2C=C[C@@H]3C[C@@]2(O1)[C@H]1CCCCN31 [securinine] (10 µM) | 0.327 | 85.5% (inactive)
C[C@@H](c1nc(-c2ccc(C#N)cc2)cs1)[C@](O)(Cn1cncn1)c1ccc(F)cc1F [ravuconazole] (10 µM) | 0.0292 | 107% (inactive)
C1=Cc2cccc(OCC3CNCCO3)c2C1 (configuration not stated) [indeloxazine] (10 µM) | -0.319 | 106% (inactive)
CCOC(=O)Nc1cc2c(c(N)n1)N=C(c1ccccc1)[C@H](C)N2 [mivobulin] (10 µM) | -0.0939 | 112% (inactive)
OCCCNc1ccccc1 [3-anilinopropan-1-ol] (10 µM) | -0.164 | 110% (inactive)
COc1ccc(-c2sc(NC(=O)C(C)(C)C)nc2C)cc1S(=O)(=O)Nc1ccc(O)cc1 [PI4KIII-beta-inhibitor-1] (10 µM) | 0.325 | 66% (inactive)
O=C1C[C@@H]2OCC=C3CN4CC[C@]56c7ccccc7N1[C@H]5[C@H]2[C@H]3C[C@H]46 [strychnine] (10 µM) | 0.314 | 90% (inactive)
COc1ccccc1OCC(O)CNC(C)C (configuration not stated) [moprolol] (10 µM) | 0.0947 | 100% (inactive)
NP(N)(=O)NC(=O)c1ccc(F)cc1 [flurofamide] (10 µM) | 0.21 | 94.5% (inactive)
CN1C[C@H](C(=O)N[C@]2(C)O[C@@]3(O)[C@@H]4CCCN4C(=O)[C@H](Cc4ccccc4)N3C2=O)C[C@@H]2c3cccc4[nH]cc(c34)C[C@H]21 [dihydroergotamine] (10 µM) | -0.0107 | 104% (inactive)
Oc1cccc(-c2nc(N3CCOCC3)c3oc4ncccc4c3n2)c1 (10 µM) | -0.0667 | 118% (inactive)
CCN(CC)CCCC(C)Nc1nc(C)cc(Nc2ccc3nc(C)cc(N)c3c2)n1 (configuration not stated) (10 µM) | -0.115 | 110% (inactive)
CCOC(=O)c1ncn2c1CN(C)C(=O)c1cc(N=[N+]=[N-])ccc1-2 (10 µM) | 0.00535 | 110% (inactive)
O=C1CCCC(=O)C1C(=O)c1ccc(C(F)(F)F)cc1[N+](=O)[O-] [nitisinone] (10 µM) | 0.0537 | 110% (inactive)
O=C(O)CCN(O)C(=O)CCCCCCCCC1CC1 (10 µM) | 0.0952 | 102% (inactive)
COc1cccc(Nc2c(C(N)=O)cnc3c(C)cc(S(=O)(=O)c4cccc(C(=O)N(C)C)c4)cc23)c1 (10 µM) | 0.345 | 91% (inactive)
Cc1cccc(OCC(O)CNC(C)(C)C)c1C (configuration not stated) [xibenolol] (10 µM) | 0.0955 | 97.5% (inactive)
CCN(CCCCOC(=O)c1ccc(OC)c(OC)c1)C(C)Cc1ccc(OC)cc1 (configuration not stated) [mebeverine] (10 µM) | 0.178 | 94.5% (inactive)
O=c1c(-c2ccc(O)cc2)coc2cc(O)cc(O)c12 [genistein] (10 µM) | -0.211 | 119% (inactive)
CC(C)(CO)[C@@H](O)C(=O)NCCC(=O)O [pantothenic-acid] (10 µM) | 0.0324 | 110% (inactive)

Compound | morphology score [1] | SARS-CoV-2 infection rate [2]
N#Cc1cc(NC(=O)C(=O)O)c(Cl)c(NC(=O)C(=O)O)c1 [lodoxamide] (10 µM) | -0.0976 | 110% (inactive)
NCC(=O)N[C@@H](CCC(N)=O)C(=O)O (10 µM) | 0.0903 | 108% (inactive)
CCCN(CCC)CCc1ccc(OC)c(OCCc2ccccc2)c1 (10 µM) | 0.353 | 86.5% (inactive)
O=C1c2cccnc2OC[C@@H]2CCCN12 (10 µM) | -0.0333 | 108% (inactive)
CCc1cc2c(c(CC)n1)CCC(=O)N2Cc1ccc(-c2ccccc2-c2nnn[nH]2)cc1 (10 µM) | 0.264 | 98.5% (inactive)
CCCOCCn1c(=O)c(N2CCN(CCO)CC2)nc2cnc(-c3ccc(OC)nc3)cc21 (10 µM) | -0.0795 | 116% (inactive)
CC(C)c1onc(-c2c(Cl)cccc2Cl)c1COc1ccc(/C=C/c2cccc(C(=O)O)c2)c(Cl)c1 (10 µM) | 0.151 | 96.5% (inactive)
N[C@H](Cc1ccccc1)C(=O)O [D-phenylalanine] (10 µM) | 0.0544 | 104% (inactive)
CC(C)(OCc1nn(Cc2ccccc2)c2ccccc12)C(=O)O [bindarit] (10 µM) | 0.132 | 112% (inactive)
NS(=O)(=O)c1cc(Cl)c(Cl)c(S(N)(=O)=O)c1 [diclofenamide] (10 µM) | 0.298 | 84.5% (inactive)
O=C(Nc1ccc([N+](=O)[O-])cc1Cl)c1cc(Cl)ccc1O [niclosamide] (0.833333 µM) | 0.0975 | 97% (inactive)
CC[C@H](C)C(=O)O[C@H]1C[C@@H](C)C=C2C=C[C@H](C)[C@H](CC[C@@H]3C[C@@H](O)CC(=O)O3)[C@H]21 [lovastatin] (10 µM) | 0.0359 | 110% (inactive)
C[C@]12CC[C@H]3[C@@H](CCC4=CC(=O)CC[C@@H]43)[C@@H]1CC[C@@H]2O [Nandrolone] (10 µM) | 0.24 | 89.5% (inactive)
COC(=O)CC[C@@H]1N=C(c2ccccn2)c2cc(Br)ccc2-n2c(C)cnc21 [remimazolam] (10 µM) | 0.132 | 95% (inactive)
OCCOCCN1CCN(C(c2ccccc2)c2ccc(Cl)cc2)CC1 (configuration not stated) [hydroxyzine] (10 µM) | 0.0655 | 104% (inactive)
NC(=O)c1ncn([C@@H]2O[C@H](CO)[C@@H](O)[C@H]2O)n1 [ribavirin] (10 µM) | 0.0157 | 97.5% (inactive)
COc1cc2nc(N3CCN(C(=O)C4CCCO4)CC3)nc(N)c2cc1OC (configuration not stated) [terazosin] (10 µM) | -0.108 | 110% (inactive)
C=CC(=O)Nc1cc(Nc2nccc(-c3cn(C)c4ccccc34)n2)c(OC)cc1N(C)CCN(C)C [osimertinib] (10 µM) | -0.27 | 110% (inactive)
Cc1cc(C(N)=O)ccc1-n1c(CCC(=O)O)ccc1-c1ccc(-n2ccnc2)cc1 (10 µM) | 0.066 | 89% (inactive)
c1ccc(Oc2nc(NC3CCCCC3)c3[nH]cnc3n2)cc1 (0.833333 µM) | 0.191 | 104% (inactive)
COc1ccc2[nH]c3c(-c4cccc5ccccc45)nccc3c2c1 (10 µM) | -0.0282 | 111% (inactive)
O=S(=O)(c1cccc2c(O)nccc12)N1CCCNCC1 [hydroxyfasudil] (10 µM) | 0.355 | 108% (inactive)

Compound | morphology score [1] | SARS-CoV-2 infection rate [2]
COc1ccc(C(Cl)=C(c2ccc(OC)cc2)c2ccc(OC)cc2)cc1 [chlorotrianisene] (10 µM) | 0.0843 | 95.5% (inactive)
N#CC1(c2ccc(NC(=O)c3cccnc3NCc3ccncc3)cc2)CCCC1 [apatinib] (10 µM) | 0.31 | 107% (inactive)
COc1cc2c(cc1C(F)(F)F)N(C(=O)Nc1cc(F)cc(-c3cccnc3)c1)CC2 (10 µM) | -0.0154 | 106% (inactive)
CC(C)Cc1ccc(C(C)C(=O)NO)cc1 (configuration not stated) [ibuproxam] (10 µM) | 0.234 | 93.5% (inactive)
CCn1c2ccccc2c2cc(CNCc3ccccc3OC)ccc21 (10 µM) | 0.26 | 87% (inactive)
Cc1ncc(C)n2nc([C@@H]3C[C@H]3c3nc4c5cccnc5ccn4c3C)nc12 (10 µM) | -0.0961 | 106% (inactive)
O=C(O)CCCCC(=O)O [adipic-acid] (10 µM) | -0.0456 | 105% (inactive)
Clc1cccc(N2CCNCC2)c1 (10 µM) | 0.0057 | 114% (inactive)
O=C(NC1CCNCC1)c1n[nH]cc1NC(=O)c1c(Cl)cccc1Cl (10 µM) | -0.285 | 109% (inactive)
N#Cc1cc(-c2n[nH]c(-c3ccncc3)n2)ccn1 [topiroxostat] (10 µM) | 0.145 | 94.5% (inactive)
CC#CCC(C)[C@H](O)/C=C/[C@@H]1[C@H]2C/C(=C/CCCC(=O)O)C[C@H]2C[C@H]1O (some centres not stated) [iloprost] (10 µM) | 0.0115 | 108% (inactive)
Nc1c(CC(=O)O)cccc1C(=O)c1ccccc1 [amfenac] (10 µM) | 0.0516 | 104% (inactive)
CN[C@@H](C)C(=O)N[C@H](C(=O)N1CCC[C@H]1C(=O)Nc1snnc1-c1ccccc1)C1CCCCC1 (10 µM) | -0.0857 | 110% (inactive)
O=C(Nc1cccc(C(F)(F)F)c1)Nc1cc(S(=O)(=O)NC2CC2)ccc1-c1ccsc1 (10 µM) | 0.196 | 102% (inactive)
CCCN(CCC)[C@H]1CCc2ccc(O)cc2C1 [7-hydroxy-DPAT] (10 µM) | -0.355 | 122% (inactive)
COc1cccc(CCc2ccccc2OCC[C@@H]2C[C@@H](O)CN2C)c1 (10 µM) | 0.533 | 54.5% (active)
Cn1c(N2CCCCS2(=O)=O)nc(C(=O)NCc2ccc(F)cc2)c(O)c1=O (10 µM) | 0.046 | 104% (inactive)
CCCCCCCCCCOc1cc2c(O)c(C(=O)OCC)cnc2cc1OCC [decoquinate] (10 µM) | 0.147 | 101% (inactive)
CCN(CC)CCOCCOC(=O)C1(c2ccccc2)CCCC1 [carbetapentane] (10 µM) | 0.363 | 83% (inactive)
CN1CCN(c2ccc(Nc3ncc4cc(C#N)c(=O)n(C5CCCC5)c4n3)cc2)CC1 (0.833333 µM) | 0.153 | 104% (inactive)
N#CN=C(NCCCCCCOc1ccc(Cl)cc1)Nc1ccncc1 (10 µM) | -0.0862 | 96.5% (inactive)
COc1ccc([C@@H]2CC(=O)c3c(O)cc(O[C@@H]4O[C@H](CO)[C@@H](O)[C@H](O)[C@H]4O[C@@H]4O[C@@H](C)[C@H](O)[C@@H](O)[C@H]4O)cc3O2)cc1O [neohesperidin] (10 µM) | 0.00505 | 112% (inactive)
